Measured values as given in the supplement of paper PMC13380429.

System: Vero E6 infected with SARS-CoV-2
Assay: inhibition of SARS-CoV-2 cytopathic effect; higher = more antiviral protection, active = above 15
Details: 48 h

Measured: inhibition of SARS-CoV-2 cytopathic effect

CCOCCOc1ccccc1C(N)=O [etosalamide]
inactive: 1 nM -2.2% | 8.33 nM -0.59% | 100 nM -5.45% | 833.33 nM -5.67% | 10000 nM -2.33%

Nc1nc2c(ncn2COCCO)c(=O)[nH]1 [acyclovir]
inactive: 1 nM 12.6% | 8.33 nM 6.63% | 100 nM 6.1% | 833.33 nM 7.16% | 10000 nM 2.2%

Cc1cnc(Nc2ccc(N3CCN(C)CC3)cc2)nc1Nc1cccc(S(=O)(=O)NC(C)(C)C)c1
inactive: 1 nM -0.35% | 8.33 nM -0.73% | 100 nM 0.51% | 833.33 nM -7.25% | 10000 nM -21.1%

C[C@H](NCc1ccc(OCc2ccccc2F)cc1)C(N)=O [priralfinamide]
inactive: 1 nM -0.13% | 8.33 nM 7.24% | 100 nM 6.27% | 833.33 nM 0.58% | 10000 nM -1.48%

CNCCC(Oc1ccccc1OC)c1ccccc1 (stereo not given) [nisoxetine]
inactive: 1 nM -1.97% | 8.33 nM 0.21% | 100 nM 4.4% | 833.33 nM 7.73% | 10000 nM -0.07%

CCOC(=O)[C@H](CCc1ccccc1)N[C@@H](C)C(=O)N1C(=O)N(C)C[C@H]1C(=O)O [imidapril]
inactive: 1 nM -1.07% | 8.33 nM 0.74% | 100 nM 0.36% | 833.33 nM -0.5% | 10000 nM -1.28%

CS(=O)(=O)c1cc(F)cc2c3c(n(Cc4ccc(Cl)cc4)c12)[C@@H](CC(=O)O)CC3 [laropiprant]
inactive: 1 nM 0.24% | 8.33 nM -3% | 100 nM -0.36% | 833.33 nM 1.31% | 10000 nM 2.04%

Cc1cc(C)cc(C(=O)NOCCCCCC(=O)NO)c1
inactive: 1 nM 2.07% | 8.33 nM -0.95% | 100 nM -1.04% | 833.33 nM -9.5% | 10000 nM -23.1%

CC1=C(C(=O)Nc2cc3cn[nH]c3cc2F)C(c2ccc(C(F)(F)F)cc2)CC(=O)N1 (stereo not given)
inactive: 1 nM 1.8% | 8.33 nM -1.07% | 100 nM 1.5% | 833.33 nM -0.29% | 10000 nM -5.1%

C=C1/C(=C\C=C2/CCC[C@]3(C)[C@@H]([C@H](C)CC[C@@H](O)C(C)C)CC[C@@H]23)C[C@@H](O)C[C@@H]1O [tacalcitol]
inactive: 1 nM -1.15% | 8.33 nM -0.65% | 100 nM 1.63% | 833.33 nM 1.18% | 10000 nM 1.31%

CCN(CC)CCNC(=O)c1ccc(N)cc1 [procainamide]
inactive: 1 nM -2.56% | 8.33 nM 0.24% | 100 nM -0.04% | 833.33 nM -1.26% | 10000 nM 0.87%

O=c1[nH]c2cc(C(F)(F)F)c(N3CCOCC3)cc2n(CP(=O)(O)O)c1=O
inactive: 1 nM 0.45% | 8.33 nM 0.83% | 100 nM -1.59% | 833.33 nM 1.35% | 10000 nM -2.92%

CCN(CC)Cc1ccc2cc(COC(=O)Nc3ccc(C(=O)NO)cc3)ccc2c1 [givinostat]
inactive: 1 nM -2.85% | 8.33 nM -0.88% | 100 nM -5.68% | 833.33 nM -19.8% | 10000 nM -29.6%

CC(=O)Nc1c(I)cc(I)c(C(=O)O)c1I [acetriazoic-acid]
inactive: 1 nM -0.01% | 8.33 nM 0.54% | 100 nM -0.88% | 833.33 nM 0.14% | 10000 nM -0.46%

C[C@H]1COC2=C1C(=O)C(=O)c1c2ccc2c1CCCC2(C)C [cryptotanshinone]
inactive: 1 nM 1.45% | 8.33 nM 0.55% | 100 nM 2.85% | 833.33 nM -1.89% | 10000 nM -2.92%

CC1=C(CCC(=O)O)c2cc3[nH]c(cc4nc(cc5[nH]c(cc1n2)c(C)c5C(C)O)C(C)=C4C(C)O)c(C)c3CCC(=O)O (stereo not given) [hematoporphyrin]
inactive: 1 nM 0.75% | 8.33 nM 5% | 100 nM 1.48% | 833.33 nM -0.76% | 10000 nM -6.32%

C[C@](N)(Cc1ccc(O)cc1)C(=O)O [metirosine]
inactive: 1 nM 2.52% | 8.33 nM 2.13% | 100 nM 7.36% | 833.33 nM 2.34% | 10000 nM 2.26%

CC(=O)N1CCC(C(=O)N(CCCN2CCC(Cc3ccc(C(N)=O)cc3)CC2)c2ccc(C)c(Cl)c2)CC1
inactive: 1 nM 0.74% | 8.33 nM -0.02% | 100 nM -0.6% | 833.33 nM 0.17% | 10000 nM 2.52%
